PubChem BioAssay (NCI)
About 79,000 compounds went through this panel and 15% of them were active in at least one assay; those are over-represented in the sample as a whole. No stated cut-off is given here; in the data, active means growth inhibition above about 70%; inactive means the rest.

Columns and labels:
[1] = NCI Yeast Anticancer Drug Screen. Data for the rad50 strain (AID 155);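 further: 0% = growth of vehicle-only cultures of the same strain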; details: S. cerevisiae rad50 strain growth inhibition; at 50.0 µM; active compounds read high
Method in brief: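 Growth of the mutant yeast was measured after compound exposure and referenced to vehicle-treated cultures.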

[2] = NCI Yeast Anticancer Drug Screen. Data for the mec2-1 strain (AID 157); details: S. cerevisiae mec2-1 strain, at 50.0 µM, active compounds read high
Method in brief: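 Each compound was tested on mec2-1 yeast, a strain altered in DNA damage repair or cell cycle control. Growth inhibition is reported relative to vehicle.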

[3] = NCI Yeast Anticancer Drug Screen. Data for the sgs1 mgt1 strain (AID 161);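 further: 0% = growth of cultures given vehicle only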; details: S. cerevisiae sgs1 mgt1 strain, at 50.0 µM, active compounds read high
Method in brief: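 Inhibition of yeast growth, normalised to vehicle-treated controls, is reported for a strain bearing genetic alterations in DNA damage repair.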

[4] = NCI Yeast Anticancer Drug Screen. Data for the cln2 rad14 strain (AID 165);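 further: 0% = growth equal to vehicle treated cultures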; details: S. cerevisiae cln2 rad14 strain, at 50.0 µM, active compounds read high
Method in brief: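 Test compounds were added to cln2 rad14 yeast cultures; inhibition of growth was then determined by comparison with vehicle treatment.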

[5] = NCI Yeast Anticancer Drug Screen. Data for the bub3 strain (AID 167); details: S. cerevisiae bub3 mutant strain, at 50.0 µM, active compounds read high
Method in brief: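 Whole-cell yeast assay. The mutant strain was incubated with compounds, and growth inhibition was determined by comparison with vehicle-treated cells.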

[6] = NCI Yeast Anticancer Drug Screen. Data for the mlh1 rad18 strain (AID 175); details: S. cerevisiae mlh1 rad18 strain growth inhibition; at 50.0 µM; active compounds read high
Method in brief: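 Inhibition values reflect reduced growth of mutant yeast versus vehicle-treated controls following compound exposure; the mutations affect DNA damage repair.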

Measured: growth inhibition

N#Cc1c2c(c(N=P(c3ccccc3)(c3ccccc3)c3ccccc3)n3c1nc1ccccc13)CCCC2
inactive: [1] 44.6% | [2] 5.5% | [3] 14.9% | [4] 41.9% | [5] 30% | [6] 26.9%

CS(=O)(=O)C(CCC(=O)c1ccc2ccccc2c1)C(=O)c1ccccc1 (stereo not given)
inactive: [1] 3.1% | [2] -12.7% | [3] 5.3% | [4] 20.4% | [5] -2.4% | [6] -7.15%

CCCCCCCCCc1ccc(COCC)cc1
inactive: [1] -9.55% | [2] 11.9% | [3] 7.05% | [4] -16% | [5] 22.1% | [6] 9.55%

CC(C)CCC(=O)OC/C(=N\Nc1ccc([N+](=O)[O-])cc1[N+](=O)[O-])c1ccc(-c2ccccc2)cc1
inactive: [1] -17.7% | [2] 12.5% | [3] -15.8% | [4] -35.6% | [5] 1.9% | [6] 14.8%

Cc1cc(-c2ccc(NC(=O)c3cccc([N+](=O)[O-])c3)c(C)c2)ccc1NC(=O)c1cccc([N+](=O)[O-])c1
inactive: [1] -19.2% | [2] -26.7% | [3] 0.25% | [4] 15.3% | [5] 0.7% | [6] -14.3%

CCOc1cccc2c1N[S@@](=O)S2
inactive: [1] 4.85% | [2] -26.7% | [3] 11.5% | [4] 16.2% | [5] 7.8% | [6] 33.6%

O=C(N=c1ccc2nc(=O)[nH]n(O)c-2c1)C(F)(F)F
inactive: [1] -12.1% | [2] 5.5% | [3] -13.4% | [4] -10.3% | [5] -46.6% | [6] -32.7%

C=CCOC(=O)Oc1ccc(Cl)cc1Cl
inactive: [1] 9.75% | [2] 0.3% | [3] 3.3% | [4] -10.3% | [5] 21.4% | [6] 18.5%

CCCSc1n[nH]c(=S)c2nc[nH]c12
inactive: [1] -2% | [2] -24.3% | [3] -14.8% | [4] -5.5% | [5] -21.8% | [6] -1.15%

CCOC(=O)c1nc(-c2ccccc2)c(-c2ccccc2)c(-c2ccccc2)c1C
inactive: [1] -24.6% | [2] -2.55% | [3] 10.2% | [4] -36.9% | [5] -0.6% | [6] -4.85%

CCCCN(C(=O)CCC)c1ccccc1
inactive: [1] -71.1% | [2] -0.75% | [3] -11.9% | [4] -40% | [5] -11.2% | [6] -10.1%

Cn1cnnc1Sc1c([N+](=O)[O-])nc(-c2ccc([N+](=O)[O-])cc2)n1C
inactive: [1] -3.5% | [2] 3.15% | [3] 10.1% | [4] 35.1% | [5] 11.6% | [6] 8.95%

COc1ccc(N2C(=O)C3c4[nH]c5ccc(OC)cc5c4C4CCC(C(C)(C)C)CC4C3C2=O)cc1 (stereo not given)
inactive: [1] 22.1% | [2] 12.6% | [3] -5.45% | [4] -24% | [5] 16.1% | [6] 20.5%

CCOC1=CC(=O)CCC1
inactive: [1] -0.2% | [2] -23% | [3] 24.9% | [4] -36.5% | [5] -7.1% | [6] 3%

O=C(O)CSCc1cc2c(O)c(c1)Cc1cc(CSCC(=O)O)cc(c1O)Cc1cc(CSCC(=O)O)cc(c1O)Cc1cc(CSCC(=O)O)cc(c1O)C2
inactive: [1] -6.9% | [2] -5.6% | [3] -6.55% | [4] 14.7% | [5] 43.8% | [6] -0.1%

O=C(O)CCSC1(SCCC(=O)O)CCCCC1
inactive: [1] -23.9% | [2] -17.9% | [3] -8.55% | [4] -3.25% | [5] -9% | [6] -23.6%

CC(=O)Nc1ccc(S(=O)(=O)Oc2noc3ccc(Br)cc23)cc1
inactive: [1] -8.35% | [2] -8.05% | [3] -23% | [4] -4.5% | [5] -3.95% | [6] 2.4%

CCOC(=O)C(/C=N/Nc1ccc([N+](=O)[O-])cc1[N+](=O)[O-])Oc1cccc(OC)c1 (stereo not given)
inactive: [1] -8.85% | [2] -8.4% | [3] -19.8% | [4] -15.1% | [5] -8.75% | [6] -1.55%

CN(C)c1ccc(/C=N/NS(=O)(=O)c2ccc(N)cc2)cc1
inactive: [1] -4.4% | [2] -9.95% | [3] 18.8% | [4] -3.45% | [5] -32.2% | [6] -12.6%

Cc1cc(C)c(C(=O)CCC(=O)O)c(C)c1
inactive: [1] 11.8% | [2] 7.8% | [3] 16.6% | [4] 17.9% | [5] -4.7% | [6] 16.6%
